Test results: PubChem BioAssay AID602399 (Sanford-Burnham Center for Chemical Genomics, 2012)
In all, about 360,000 compounds went through this assay and about 2,800 (0.78%) were called active. The sample holds actives, similar compounds and a random draw of the others, so the mix is not that of the screen. Unmarked numbers belong to inactive results. No stated cut-off is given here; in the data, active means inhibition above about 26%; inactive means the rest.

Each compound was assayed on Nicotinate-nucleotide adenylyltransferase NadD (Staphylococcus aureus N315) (assay: inhibitors of S. aureus NadD, primary screen, biochemical, colorimetric, uHTS (AID 602399)). Conditions: purified NadD enzyme, colorimetric absorbance read-out; at 20 µM; active compounds read high.

Compound | inhibition
C/C=C(/C)C(=O)OC1Cc2c(ccc3ccc(=O)oc23)OC1(C)C (stereo not given) | -4.64%
COc1ccc(CN2CCn3ncc(C(=O)Nc4ccc(Cl)cc4Cl)c3C2=O)cc1 | -3.68%
C(=C\c1ccccc1)/CSc1nnc(-c2cccnc2)n1Cc1ccco1 | 14.6%
CC(Oc1cccc(Cl)c1)C(=O)NC1CC(C)(C)NC(C)(C)C1 (stereo not given) | -1.75%
O=C(O)CN(Cc1ccco1)S(=O)(=O)c1ccc(F)cc1 | -0.327%
O=C(CSc1ncn[nH]1)Nc1nc(-c2cccc([N+](=O)[O-])c2)cs1 | -5.15%
O=C(COC(=O)C1CCCCC1)Nc1ccc([N+](=O)[O-])cc1 | -1.2%
Cc1cccc(NC(=O)c2sc3nc4c(c(-c5ccco5)c3c2N)CCC4)c1 | 44.6% (active)
COc1cc(-c2nnn(CC(=O)NCc3ccccc3)n2)cc(OC)c1OC | 1.36%
COc1ccc(/C(=N\O)c2nccc3cc(OC)c(OC)cc23)cc1OC | -0.658%
CCCn1c(C)cc(-c2csc(NC(=O)CCc3nc4ccccc4c(=O)[nH]3)n2)c1C | 47.6% (active)
C=C1c2cccc(OC)c2O[C@H](C(=O)OCC)[C@@H]1CCCCCC | 52.4% (active)
O=C1CC2(CCCC2)Oc2ccc(Cl)cc21 | -1.24%
O=C(NCCCCc1ccccc1)C1CC(c2ccc([N+](=O)[O-])cc2)=NO1 (stereo not given) | -8.64%
O=[N+]([O-])c1cc(S(=O)(=O)Nc2cccc(Cl)c2)ccc1N=Nc1c(O)[nH]c2ccccc12 | 61% (active)
CC1CCN(C(=O)Cn2cc(C(=O)c3ccco3)c3ccccc32)CC1 | 3.46%
COCCNC(=O)C(OC(=O)c1cccs1)c1ccc(F)cc1 (stereo not given) | 2.74%
COc1ccc2sc(-c3ccc(S(C)(=O)=O)cc3)c(C#Cc3cncn3C)c2c1 | 0.758%
c1ccc2c(c1)OCCOCCOCCO2 | 1.98%
O=C(CCc1ccccc1)NNc1ccc(F)cc1 | -2.34%
Cc1ccc(S(=O)(=O)N2CCN(C(=O)COC(=O)/C=C/c3cccc(Cl)c3)CC2)c(C)c1 | -1.3%
Cc1ccc2nc(/C(C#N)=C\c3ccc(OC(=O)c4cccs4)cc3)[nH]c2c1 | 40.4% (active)
COC(=O)c1c(NC(=O)COc2ccc(Cl)cc2Cl)sc2c1CC(C)(C)NC2(C)C | -5.59%
COc1ccc(-c2nn(-c3ccccc3)cc2/C=N/Nc2ccccn2)cc1OC | 30.9% (active)
Cc1ccc(C(=O)Nc2c(C#N)c(C)c(C)n2Cc2ccccc2)cc1 | -7.87%
CCOCCCNC(=O)Cc1cc(=O)[nH]c(=O)[nH]1 | 4.88%
Cc1cccc(NC(=O)CSC(N)=O)c1C | -2.73%

Compound | inhibition
Cc1ccnc2nc(C(=O)Nc3nnc(-c4ccccc4)o3)nn12 | -3.89%
Cc1ccc2nsnc2c1S(=O)(=O)N1CCCC1C(=O)O (stereo not given) | -6.81%
CN(CCC1CCOCC1)Cc1cn[nH]c1-c1ccc(-c2ccccc2)cc1 | -6.91%
O=C1CC2(CC(c3ccc(Cl)cc3)=NO2)C(=O)N1c1ccccc1 (stereo not given) | -6.96%
COc1cc(C)c(C(C)C)cc1S(=O)(=O)n1ccnc1 | -1.45%
CCN(C(=O)CN1CCN(Cc2ccccc2)CC1)c1c(N)n(Cc2ccccc2)c(=O)[nH]c1=O | -5.19%
C/C(CC(C)C)=N\Oc1nc(C)cc(C)n1 | -5.32%
CC1CC(C)CN(C(=O)CCNC(=O)Cn2cnc3ccccc3c2=O)C1 (stereo not given) | -4.11%
O=C(NCc1ccccc1Cl)c1ccc2c(=O)n(CC3CCCO3)c(=S)[nH]c2c1 (stereo not given) | -3.54%
Nc1cccc(-c2cc(-c3ccccc3)nc(-c3cccc(N)c3)n2)c1 | 13.8%
CCOC(=O)c1cccc(NC(=O)CCc2nnc3ccc(N4CCOCC4)nn23)c1 | -5.9%
CCn1c(SCC(=O)N/N=C/C=C/c2ccccc2[N+](=O)[O-])nnc1-c1ccccc1 | 5.92%
Cc1c(Cl)c([N+](=O)[O-])nn1CCCC(=O)NC(C)c1ccccc1 (stereo not given) | 1.25%
CCOc1ccc(CN2CCNC(=O)C2CC(=O)NCCCC2CCCC2)cc1 (stereo not given) | 8.04%
CN(C)/C=C(\C#N)C(=O)c1cccnc1Oc1cccc(F)c1 | -0.906%
O=c1[nH]c(CCl)nc2cc(-c3ccc(Cl)cc3)sc12 | 1.98%
CCn1c(SCC(=O)N/N=C/c2ccccc2OCC(=O)O)nnc1-c1ccc(C(C)(C)C)cc1 | 5.5%
NC(=O)c1ccc(NC(=O)COC(=O)c2c3c(nc4ccccc24)/C(=C\c2ccc4c(c2)OCO4)CCC3)cc1 | 55.2% (active)
Cc1ccc(S(=O)(=O)NC(=O)COc2ccccc2C)cc1 | -3.06%
COc1ccc(C(=O)OCC(=O)c2ccc(C)c(S(=O)(=O)N3CCOCC3)c2)cc1OC | -14%
COc1cccc(-n2c(=S)sc3c(=O)n(-c4ccccc4OC)c(SCC4OCCO4)nc32)c1 | -4.72%
Cc1ccccc1OCC(=O)N(Cc1cccc(F)c1)C1CCS(=O)(=O)C1 (stereo not given) | -3.33%
CCOc1cc(/C=C2/N=C(c3ccc(C(C)(C)C)cc3)OC2=O)cc(Cl)c1OS(C)(=O)=O | 71.7% (active)
O=C(Nc1ccc(N2CCN(C(=O)c3cccs3)CC2)cc1)c1cccnc1Cl | 4.87%
O=C(CNC(=O)c1cccs1)N/N=C/c1cccc(Br)c1 | -5.24%
COc1ccc(Cc2nnc(NC(=O)Cc3cccs3)s2)cc1 | 32.5% (active)
Cc1cc(Br)cn2c(Cc3ccsc3)c(-c3ccc(C#N)cc3)nc12 | -0.162%

Compound | inhibition
Cc1ccc(S(=O)(=O)c2cc3c(=O)n4cccc(C)c4nc3n(CCc3ccccc3)c2=N)cc1C | -1.62%
O=C(COC(=O)c1ccc(Cl)nc1)NCc1ccc2c(c1)OCO2 | 0.8%
CC(=O)c1c(C)[nH]c(C(=O)COC(=O)c2cccc(S(=O)(=O)N(C)c3ccccc3)c2)c1C | -2.3%
COc1cccc(/C=C/c2ccc3ccccc3n2)c1OC(C)=O | -5.51%
COc1ccc(C(=O)N2CCCCC2c2cc(C(=O)Nc3ccc(F)c(Cl)c3)no2)cc1 (stereo not given) | 2.01%
Cc1oc2c(C)c3oc(=O)c(CC(=O)N[C@@H](CC(C)C)C(=O)N[C@@H](Cc4ccccc4)C(=O)O)c(C)c3cc2c1C | 35.9% (active)
O=C(CCc1ccccc1)Nc1ccc(NC(=O)C2CCCCC2)nc1 | -0.446%
Cc1cccn2c(CN(C)C3CCCc4ccccc43)c(C(=O)N3CCOCC3)nc12 (stereo not given) | -3.79%
COc1ccccc1CCNC(=O)C1CCN(C(=O)/C=C/c2ccccc2)CC1 | 1.36%
Cc1ccc(Cn2cc(CN3CC(N4CCN(C)CC4)CS3(=O)=O)nn2)cc1 (stereo not given) | -10.5%
O=C(COc1ccc([N+](=O)[O-])cc1)Nc1ccc(N2CCCC2)cc1 | 42.4% (active)
CC(C)C[C@H]1CNC(=O)C(=O)N1C[C@H]1CCCN1C[C@H](Cc1ccc(O)cc1)N1C[C@H](CC(C)C)N(CC2CCCCCC2)C(=O)C1=O | 23.7%
Cc1ccc(C2CC(c3cccc(Br)c3)n3nc(N)nc3N2)cc1 (stereo not given) | 7.54%
Oc1ccc(C2Nc3cccc4cccc(c34)N2)cc1 | 57.7% (active)
CCCc1nc2c3ccccc3ccn2c1Cc1ccccc1C(F)(F)F | 1.56%
Cc1cccc(N=C2NC(=O)/C(=C/c3cn(C)c4ccccc34)S2)c1 | 37% (active)
O=C(O)CCCC(=O)N1N=C(c2ccco2)CC1c1ccco1 (stereo not given) | 2.35%
Cc1ccc(Cl)c(NC(=O)CN(C)CC(=O)Nc2ccc(F)c(F)c2F)c1Cl | 2.14%
CC(C)(C)C(=O)Nc1ccc(C(=O)N/N=C/c2ccccc2OC(=O)c2ccc(Cl)cc2Cl)cc1 | 38.5% (active)
COc1c(F)c(F)c(-c2csc(N)n2)c(F)c1F | -5.11%
CC(=O)Nc1ccc(Nc2cc(C)nc(Nc3ccc(NC(C)=O)cc3)n2)cc1 | 32.4% (active)
CSc1nnc2c(n1)OC(c1ccsc1)N(C(C)=O)c1ccccc1-2 (stereo not given) | -0.91%
C=CCOc1ccc(/C=C/C(=O)OCC(=O)NCC2CCCO2)cc1 (stereo not given) | 0.0871%
O=C(NCCCn1ccnc1)/C(=C\c1ccccc1F)NC(=O)c1ccccc1 | -0.605%
O=C(N/N=C/c1ccccn1)c1cccc(NC(=O)c2ccc(Cl)cc2)c1 | 6.47%
O=C(Cc1ccc(-n2c(=O)[nH]c3ccccc3c2=O)cc1)N1CCN(c2cccc(Cl)c2)CC1 | 6.86%
